Over roughly 39,000 sequences, “fluorescence intensity (a.u.)” has its median near 4,300; the highest 2% begin near 39,000. Only a selection was taken, and the highest values are over-represented in it overall.

This assay concerns the target T1, OsSMF1 (Oryza sativa, UniProt Q6ZLB0 1-436).
T1 sequence: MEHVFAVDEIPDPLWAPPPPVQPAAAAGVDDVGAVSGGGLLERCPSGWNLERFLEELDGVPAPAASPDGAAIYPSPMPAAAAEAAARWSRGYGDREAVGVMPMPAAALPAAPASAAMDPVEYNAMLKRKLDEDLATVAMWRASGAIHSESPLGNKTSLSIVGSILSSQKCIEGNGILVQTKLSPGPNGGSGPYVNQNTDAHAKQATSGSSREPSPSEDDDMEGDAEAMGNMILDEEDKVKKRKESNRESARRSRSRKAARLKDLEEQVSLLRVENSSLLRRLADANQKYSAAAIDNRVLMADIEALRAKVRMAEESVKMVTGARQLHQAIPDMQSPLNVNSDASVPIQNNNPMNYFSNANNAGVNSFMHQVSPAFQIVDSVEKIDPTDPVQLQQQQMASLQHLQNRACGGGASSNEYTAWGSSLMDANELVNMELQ
In words: protein-binding microarray (RPBM); PBS, 2% BSA, 51.3 ng/ul salmon testes DNA, 50 uM zinc acetate, 200 nM TF, 25 C, 1 h; high values mean tight binding. Conditions: protein: recombinant; tags: N-terminal polyhistidine and DsRed monomer fusion (pET32a); chain copies: 2; label: CyDye5-dUTP incorporated in the synthesized complementary strand; 3' TTTTT single-stranded linker to array surface; dsDNA, one strand shown. The gist of the method: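 Ni–NTA purification followed expression in E. coli BL21-CodonPlus of transcription factors fused N-terminally to a polyhistidine tag and DsRed. At 200 nM in PBS with 2% BSA, salmon testes DNA and 50 µM zinc acetate, the protein was incubated for 1 h at 25 °C with a custom Agilent array that had been primer-extended with Cy5-dUTP and blocked with 2% BSA. After washing, the array was read on an Axon 4000B scanner. The binding signal is per-feature fluorescence intensity in arbitrary units.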
In the case of “AATAACCACGTATATATAACTTCTAACCCTAGTTAACAACCGGAGTCACCTAGTGCAG”, the binding signal is 3310 fluorescence intensity (a.u.). In the case of “AAAGAGATTATGCGGATATGCCCTTGCAAACCGGGGCAGTCGGAGTCACCTAGTGCAG”, the binding signal is 49900 fluorescence intensity (a.u.). In the case of “TGATTTAAACATGTTATGTAAGGAGAGTTGGAGACAGATACGGAGTCACCTAGTGCAG” it was 22000 fluorescence intensity (a.u.); in that of “AAGAGATGGGGATTAAACCAATTGGGCCGAAAGATATGTCCGGAGTCACCTAGTGCAG”, 41200 fluorescence intensity (a.u.).

For the sequence “CCCCTTCATGCCAGCACGCTCCCCACATCCACCCACCACCCGGAGTCACCTAGTGCAG”, the binding signal was 3320 fluorescence intensity (a.u.). The value for “GTTAATTAATACTCTCCGTTTCATATTATAAGGCGTTTGACGGAGTCACCTAGTGCAG” was 26400 fluorescence intensity (a.u.). For “TAGGATTCAGCTCCTTCCTATTAGGGGTTCACCCGCGAGTCGGAGTCACCTAGTGCAG”, the binding signal was 13800 fluorescence intensity (a.u.). In the case of “ATTCACTGATAATAGAGACCCACACGTTAGTATTGGAGTACGGAGTCACCTAGTGCAG” it was 3140 fluorescence intensity (a.u.); in that of “GGGACGAGAGGAGCAACGCGCGGGCGCCGGCTGGCAAGAGCGGAGTCACCTAGTGCAG”, 3960 fluorescence intensity (a.u.). Take “TTAATTCTAATGCCACTTAAGCGCAACGTCAACACCACGTCGGAGTCACCTAGTGCAG”: the binding signal is 18200 fluorescence intensity (a.u.). As for “TGGTATGAATGGATAATTTGTTTCTGTCTTATGTGTTGCTCGGAGTCACCTAGTGCAG”, the binding signal is 3150 fluorescence intensity (a.u.). As for “TTTGCATGCTTCATTACCACCTTCATCCACGTTGAAAGTACGGAGTCACCTAGTGCAG”, the binding signal is 4160 fluorescence intensity (a.u.).

In the case of “ACATCACCACCCACCTCACCCTGCCGCTCCCGAGCGCGATCGGAGTCACCTAGTGCAG”, the binding signal was 4000 fluorescence intensity (a.u.).

“CAGCTACAGGACGGCAGTACCCAGTACACGCACGCGTACCCGGAGTCACCTAGTGCAG”: the binding signal was 3640 fluorescence intensity (a.u.). “TTGTATAACTATGTGTATATGTGTATGGTTATTAAGCAAACGGAGTCACCTAGTGCAG”: the binding signal was 10500 fluorescence intensity (a.u.). In the case of “ACTCTGCCGGCAGGCGTACGTGTGTCCCGGCATTTGGTCGCGGAGTCACCTAGTGCAG” it was 4500 fluorescence intensity (a.u.); in that of “ACATGGACTGTGGTGTGGTACACACACGGTATGTCAGAGCCGGAGTCACCTAGTGCAG”, 3220 fluorescence intensity (a.u.).

Regarding “CAAACAAGGACCGTAGACACTCTAACCAACCCCAATAACACGGAGTCACCTAGTGCAG”, the binding signal was 31300 fluorescence intensity (a.u.). Consider “TATGTATGAATGACAACACCGCCACGTCAGCGCCACGTCACGGAGTCACCTAGTGCAG”, for which the binding signal is 50400 fluorescence intensity (a.u.). For the sequence “ACACTCTCGATGTATAGATTCACCCACGAGATGATGTGGCCGGAGTCACCTAGTGCAG”, the binding signal is 6570 fluorescence intensity (a.u.). The value for “CGTGCGACCCAGATCTCGCCACGTATGCGCGCGGATCGGCCGGAGTCACCTAGTGCAG” was 10800 fluorescence intensity (a.u.); that for “TAAGTGGACCTATAGGTGCACACGTGGGGAGAGGGGCGTGCGGAGTCACCTAGTGCAG” was 5690 fluorescence intensity (a.u.); that for “CAGGCTACAGGGCATTTGTGTCATTTTGCAAGAAGGCATACGGAGTCACCTAGTGCAG” was 3380 fluorescence intensity (a.u.). Regarding “ATGTCGAAAGGCCTATATGGGCCAGATGATGTGTCCAGGGCGGAGTCACCTAGTGCAG”, the binding signal is 34600 fluorescence intensity (a.u.). In the case of “CAGAAACCAACCAACACAAGACACCGACCGACGCCGACCACGGAGTCACCTAGTGCAG” it was 8450 fluorescence intensity (a.u.). In the case of “GACACATGAGGGCCCACATGTCATACATTGTGAATGACACCGGAGTCACCTAGTGCAG” it was 3900 fluorescence intensity (a.u.). In the case of “TGAGATATATATTTCGTATGTATATAGAGAAATAAAGAAACGGAGTCACCTAGTGCAG” it was 57100 fluorescence intensity (a.u.).

For “CCAATATATAATTGCCACGTCATCGCCGCGTCAATGCCACCGGAGTCACCTAGTGCAG”, the binding signal is 28100 fluorescence intensity (a.u.).

For the sequence “ATTCACAGGCCTTTCTTAATTAAAACGGTAGATGGAGCAACGGAGTCACCTAGTGCAG”, the binding signal was 28400 fluorescence intensity (a.u.).

As for “TATCCAAAATTTCATCCAACTCTTGTGGGAGAAACGGACACGGAGTCACCTAGTGCAG”, the binding signal is 39500 fluorescence intensity (a.u.). “ACCTCTTGCTGCTGCTCATTCTGATGTCATTCAAAGAGATCGGAGTCACCTAGTGCAG”: the binding signal was 4480 fluorescence intensity (a.u.).

As for “AACGTGAACTAAACACATGTCGAAATGCAATCAAAATACCCGGAGTCACCTAGTGCAG”, the binding signal is 42000 fluorescence intensity (a.u.). In the case of “AGAAGAGGGAGACAGAGGATAGAGAGAAGAGGGCACTTCACGGAGTCACCTAGTGCAG” it was 11900 fluorescence intensity (a.u.). In the case of “GGTCCACCCGAATCGGAGTCAGCCAGCCAAGCCACCTAATCGGAGTCACCTAGTGCAG” it was 4780 fluorescence intensity (a.u.); in that of “CGGGCACTCTCGTCTCCGACGTGAAGGCCCGAGATCACTGCGGAGTCACCTAGTGCAG”, 60900 fluorescence intensity (a.u.). As to “ATATACTATTCTCATCTGTCATACACACATCACATCTTGACGGAGTCACCTAGTGCAG”, the binding signal was 25700 fluorescence intensity (a.u.).

For the sequence “AGAGGGGAGGAAGAAGGAAGGAGAGATGGGTCCGACATGTCGGAGTCACCTAGTGCAG”, the binding signal was 26900 fluorescence intensity (a.u.). For “GAATTTATGGTTGAATACTTAACTTAAAATCCAAGGAACCCGGAGTCACCTAGTGCAG”, the binding signal was 3220 fluorescence intensity (a.u.).

On to “TACTTATGTAAAAGGATTGATTTAAGAGAATGGTCCAAACCGGAGTCACCTAGTGCAG”, for which the binding signal was 44100 fluorescence intensity (a.u.).

“AGAGAATTATGGAGAGGGGAGGGGAGGGGCAGCAAAAGAGCGGAGTCACCTAGTGCAG”: the binding signal was 4210 fluorescence intensity (a.u.). Turning to “AGCTGGTGATGAGCAGCGTCACCAATTCTTCCTGGACGCCCGGAGTCACCTAGTGCAG”, the binding signal was 4190 fluorescence intensity (a.u.). As for “TTGTGTGCATTTCGGCATTTGGCTACAAGATTCTTGCAGTCGGAGTCACCTAGTGCAG”, the binding signal was 39600 fluorescence intensity (a.u.). The value for “GCGCGCGCGTTCTCTAATCGAAGTCGATAGGATAGGAGGACGGAGTCACCTAGTGCAG” was 36900 fluorescence intensity (a.u.).

As to “TTGTAGAAGTTGAATTTGGTTTTACATATTTGTGGAGTGACGGAGTCACCTAGTGCAG”, the binding signal was 61600 fluorescence intensity (a.u.).

For “TTTTCCGGATCGAATTGCCACGTAAGCGCCACGTCAATGACGGAGTCACCTAGTGCAG”, the binding signal is 48300 fluorescence intensity (a.u.). In the case of “CCAAACTAAGAGTGTTCAAGGGGAGGGGAAAAGAGAAGATCGGAGTCACCTAGTGCAG” it was 3660 fluorescence intensity (a.u.); in that of “CCAAAATGAGTTGAAATGAATTTTGTATGCATTTTATAAACGGAGTCACCTAGTGCAG”, 6000 fluorescence intensity (a.u.).
